Inconclusive results are not listed. Activity calls are given as the source filed them. Calls follow the shape of the dose curve; as a rule, active = well fitted cell-killing curve with a large enough effect; inconclusive = small, poorly fitted or top-dose-only effect; inactive = flat fitted curve, though single readings scatter.
Potency is read from the fitted curve at half-maximal effect.

This assay can be described thus: Quantitative highthroughput screen to assess conditional lethalithy of NOMO1 cells grown in RPMI1640 with dialyzed fetal bovine serum (RPMI+ds) (AID 1963877). Also: nearly all actives have a fitted effect of over 30% in size.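 As to viability: 100% = DMSO control wells and 0% = empty wells.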 Particulars: NOMO1 in RPMI+dialyzed FBS viability, ATP luminescence, 48 h; series mostly up to 45.8 µM; viability: at the top concentration. Put shortly:
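Each medium arm—HPLM with 10% dialyzed FBS, or RPMI1640 with 5 mM glucose and 10% untreated or dialyzed FBS—was screened against an 11-point, 3-fold compound titration for 48 h at 37 °C, with CellTiter-Glo luminescence as endpoint.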
With `NCc1c[nH]c(=S)n1[C@H]1CCc2c(F)cc(F)cc2C1`, the viability (as a rule, a per cent measure of how many cells are alive, often set against a control) was 78.3% (inactive).

Consider `COc1ccc(-c2coc3cc(O)ccc3c2=O)cc1`, for which the “viability” value is 92.4% (inactive).

In the case of `CC(=O)O[C@@]12CO[C@H]1C[C@H](O)[C@@]1(C)C(=O)[C@H](O)C3=C(C)[C@@H](OC(=O)C(O)[C@@H](NC(=O)OC(C)(C)C)c4ccccc4)C[C@@](O)([C@@H](OC(=O)c4ccccc4)[C@@H]21)C3(C)C` (stereo partly drawn), the “viability” value was 8.92% (inactive).

On to `O=c1c(-c2ccc(O)cc2)coc2cc(O)cc(O)c12`, for which the “viability” value was 92.7% (inactive).

`Oc1cc(O)cc(C=Cc2ccc(O)c(O)c2)c1`: the “viability” value is 82.3% (inactive).

With `CCC1=C[C@@H]2CN(C1)Cc1c([nH]c3ccccc13)[C@@](C(=O)OC)(c1cc3c(cc1OC)N(C)[C@@H]1[C@@](O)(C(=O)OC)[C@H](OC(C)=O)[C@]4(CC)C=CCN5CC[C@]31[C@@H]54)C2`, the Potency is 0.0743 µM (active).

In the case of `CN[C@H]1[C@@H](O)[C@@H]2O[C@@H]3O[C@H](C)CC(=O)[C@]3(O)O[C@@H]2[C@@H](NC)[C@H]1O`, the “viability” value was 90.7% (inactive).

Consider `NNCCc1ccccc1`, for which the “viability” value is 70.4% (inactive).

As for `Cc1ccc(NC(=O)Nc2cc(C(F)(F)F)ccc2F)cc1Nc1ccc2c(c1)NC(=O)C2=Cc1ccc[nH]1`, the Potency is 20.9 µM (active).

`O=c1[nH]c(=O)n([C@H]2C[C@@H](O)[C@@H](CO)O2)cc1F`: the Potency is 0.0148 µM (active).

Consider `OC[C@H]1O[C@@H](Oc2cc(O)cc(C=Cc3ccc(O)cc3)c2)[C@H](O)[C@@H](O)[C@H]1O`, for which the Potency is 2.35 µM (active).

Turning to `C[C@@H]1C[C@H]2[C@@H]3CCC4=CC(=O)C=C[C@]4(C)[C@@]3(F)[C@@H](O)C[C@]2(C)[C@@]1(O)C(=O)CO`, the “viability” value was 82.4% (inactive).

Take `CNC(=O)c1ccc(N2C(=S)N(c3cnc(C#N)c(C(F)(F)F)c3)C(=O)C23CCC3)cc1F`: the Potency is 2.35 µM (active).

In the case of `CC(C)C[C@H](NC(=O)[C@@H](O)[C@H](N)Cc1ccccc1)C(=O)O`, the Potency was 20.9 µM (active).

As for `O=C(Nc1ccccc1)Nc1ccc(-c2ccc(C(=O)[C@H]3CCC[C@H]3C(=O)O)cc2)cc1`, the Potency is 6.62 µM (active).

Turning to `O=c1cc(-c2ccc(O)cc2)oc2cc(O)cc(O)c12`, the Potency is 18.7 µM (active).

As for `Nc1ccn([C@@H]2O[C@H](CO)[C@H](O)C2(F)F)c(=O)n1`, the Potency was 0.0833 µM (active).

In the case of `CC1(C)C(=O)N(CCN2CCC(C(=O)c3ccc(F)cc3)CC2)c2ccccc21`, the Potency was 18.7 µM (active).

Values taken from PubChem BioAssay (NCATS).
